Sfp PPTase inh = qHTS Assay for Inhibitors of Bacillus subtilis Sfp phosphopantetheinyl transferase (PPTase); Biochemical Sfp PPTase activity, qHTS; 3.5% of 310,000 active; Potency, µM, for the others: largest response in the series, negative = inhibition, most hits filed as inhibitors; 4'-phosphopantetheinyl transferase ffp (Bacillus subtilis), Q9F4F7; active = well fitted curve in the direction sought with a large enough effect; inconclusive = small, poorly fitted or top-dose-only effect, or another doubt; inactive = no such curve, though single readings can be large; an effect the other way counts as inactive or inconclusive;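 also: the enzyme is Sfp with the accession as filed and its product quenches rhodamine fluorescence; potency is read from the fitted curve at half-maximal effect; 0% = enzyme reaction without inhibitor and -100% = no enzyme wells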
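Fluorescence-quenching assay: 15 nM Sfp-PPTase preincubated 15 min at room temperature with compound, then 5 uM rhodamine-CoA and 12.5 uM BHQ-2-labelled YbbR peptide added. Fluorescence (ex 525/em 598 nm) read at start and after 30 min; difference gives rate.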
NPSR antagonist = qHTS Assay for Antagonists of the Neuropeptide S Receptor: cAMP Signal Transduction; CHO-NPSR cells, cAMP TR-FRET, antagonist mode; 1% of 220,000 active; Potency, µM (highest dose often 38.3 µM), without a hit: at the top dose activity change, negative = inhibition, usual class: inhibitors; Q6W5P4; active = well fitted curve in the direction sought with a large enough effect; inconclusive = small, poorly fitted or top-dose-only effect, or another doubt; inactive = no such curve, though single readings can be large; an effect the other way counts as inactive or inconclusive; also: potency is read from the fitted curve at half-maximal effect; nearly all actives have a fitted effect of over 50% in size
Target sequence (Q6W5P4 whole entry, looked up): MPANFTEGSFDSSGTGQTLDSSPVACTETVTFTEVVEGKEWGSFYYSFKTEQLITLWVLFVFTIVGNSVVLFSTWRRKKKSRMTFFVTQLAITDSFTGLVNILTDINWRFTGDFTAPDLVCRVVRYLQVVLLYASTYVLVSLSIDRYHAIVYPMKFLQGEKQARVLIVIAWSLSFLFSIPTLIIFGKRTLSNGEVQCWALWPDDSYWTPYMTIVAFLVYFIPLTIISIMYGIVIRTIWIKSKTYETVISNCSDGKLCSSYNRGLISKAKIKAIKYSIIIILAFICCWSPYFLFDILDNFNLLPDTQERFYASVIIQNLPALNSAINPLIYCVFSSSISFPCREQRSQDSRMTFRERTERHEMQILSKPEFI
GoLoco inh red = qHTS Assay for Inhibitors of RGS12 GoLoco Motif Activity (Red Fluorophore) | Guanine nucleotide-binding protein G(i) subunit alpha-1 (Homo sapiens), P63096 | Gai1:RGS12 GoLoco peptide FP, rhodamine, 10 min | Potency, µM (titrated, usually from 61.6 µM), without a hit: at the top dose activity, negative = inhibition, usual class: inhibitors | 0.44% of 230,000 active | AID 880, 2007; active = well fitted inhibition curve with a large enough effect, not every such curve was filed as active; inactive = no such curve, though single readings can be large or run the other way; also: potency is read from the fitted curve at half-maximal effect; nearly all actives have a fitted effect of over 30% in size
KDM4E inh = qHTS Assay for Inhibitors of Human Jumonji Domain Containing 2E (JMJD2E). 1.6% of 230,000 active. AID 2147, 2009. Lysine-specific demethylase 4E (Homo sapiens), B2RXH2. JMJD2E catalytic domain, FDH-coupled NADH fluorescence (FDH is formaldehyde dehydrogenase). Potency, µM (doses to about 57.1 µM), inactives show at the highest dose activity change, negative = inhibition, usual class: inhibitors;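 also: potency is read from the fitted curve at half-maximal effect; 0% = wells with enzyme and -100% = buffer wells without enzyme; nearly all actives have a fitted effect of over 50% in size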
Target sequence (B2RXH2 1-337 limits assumed): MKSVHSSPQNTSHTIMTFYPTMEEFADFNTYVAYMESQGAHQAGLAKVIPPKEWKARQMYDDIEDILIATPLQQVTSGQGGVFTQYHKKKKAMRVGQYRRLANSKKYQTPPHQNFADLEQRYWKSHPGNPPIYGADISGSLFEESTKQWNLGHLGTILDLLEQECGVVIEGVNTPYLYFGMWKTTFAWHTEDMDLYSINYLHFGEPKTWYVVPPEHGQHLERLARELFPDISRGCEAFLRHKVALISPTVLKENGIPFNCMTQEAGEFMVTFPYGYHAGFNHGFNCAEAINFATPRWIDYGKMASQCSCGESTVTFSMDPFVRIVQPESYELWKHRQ
Coupling enz = qHTS Assay for Inhibitors of Fructose-1,6-bisphosphate Aldolase from Giardia Lamblia: Coupling assay counterscreen; coupling enzyme system counterscreen, AmpLite Red fluorescence; activity change, negative = inhibition, % at 58.2 µM, hits read low; 0.67% of 290,000 active; in the data active = activity change below about -30%
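Counterscreen of the coupled detection system alone, without aldolase: glyceraldehyde-3-phosphate coupling enzymes plus AmpLite Red readout. Compounds at 57.5 uM final, 10 min RT preincubation, 20 min RT reaction, fluorescence 525/598 nm.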
ALDH1A1 inh = qHTS Assay for Inhibitors of Aldehyde Dehydrogenase 1 (ALDH1A1); Purified ALDH1A1, NADH fluorescence, propionaldehyde substrate; Potency, µM (top dose mostly 75.3 µM), for inactives: at the highest dose activity, negative = inhibition, hits mostly inhibitors; 7.3% of 220,000 active;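 also: potency is read from the fitted curve at half-maximal effect; plate controls were no enzyme wells and a reference inhibitor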
An asterisk follows results filed as active; ? = inconclusive; · = not tested or not shown; [ ] = another dose, or the depositor's remark. Only some compounds are listed: those with a hit (about 8.5% of all), similar ones and a draw of the others. Unless noted, calls follow the shape of the dose curve; as a rule, active = well fitted inhibition curve with a large enough effect (not every such curve was filed as active); inconclusive = small, poorly fitted or top-dose-only effect, or another doubt; inactive = no such curve, though single readings can be large or run the other way. Unless noted, % is scaled to controls: 0 for no effect and ±100 for the full control effect.

SMILES	Sfp PPTase inh	NPSR antagonist	GoLoco inh red	KDM4E inh	Coupling enz	ALDH1A1 inh
CCOc1ccc(C(NC(=O)/C=C/c2ccco2)c2ccc(OC)c(OC)c2)cc1 (configuration not stated)	?	-17%[46.1 µM]	6%	-4%	1	?
CCC1CCCCN1CCCNC(=O)c1ccc(CS(=O)(=O)c2ccccc2OC)o1 (configuration not stated)	19%	·	·	·	-1	·
CC(=O)Nc1c(O)c2ccccc2[nH]c1=O	18µM*	-12%	11%	?	-1	?
Oc1ccc(/C=N/N2CCCCC2)cc1O	50µM*	·	·	·	-7	·
O=C(COC(=O)c1cc([N+](=O)[O-])ccc1NCCO)c1ccccc1	-18%	8%	-2%	?	1	25µM*
CCN(CC)c1ccc(C=Nc2cc(C)cc(C)c2)c(O)c1	-2%	-27%	-12%	0%	2	14µM*
Cc1cc(NC(=O)c2c(-c3ccccc3Cl)noc2C)no1	-6%	-18%[46.1 µM]	3%	5%	1	6%
O=C1c2ccc([N+](=O)[O-])cc2C(=O)N1c1ccc(Cl)cn1	5%	-3%	11%	-22%	0	20%
COC(=O)c1ccccc1NC(=O)COC(=O)/C=C/c1ccco1	3%	0%	-5%	5%	1	?
CCC(C)N(C)C1CCN(C(=S)Nc2cccc(SC)c2)CC1 (configuration not stated)	56µM*	22%	-3%	2%	-12	?
COc1cc(NC(=S)NC(=O)c2ccc(C(C)(C)C)cc2)ccc1NC(=O)c1cccs1	8%	1%	0%	5%	-3	12µM*
COc1cc(/C=N/Nc2ccc3ccccc3c2)ccc1OC(=O)c1ccco1	-11%	1%	12%	20µM*	-1	?
COc1ccnc2c1c(=O)n(Cc1ccc(Cl)cc1Cl)c(=O)n2C	1%	·	·	·	2	·
CCOc1ccc2nc(SC3CC(=O)N(c4ccc(C)cc4)C3=O)sc2c1 (configuration not stated)	7%	?	11%	0%	0	2.2µM*
CC1C[N+](=C2C=C(N3CCOCC3)CC(C)(C)C2)CC(C)O1 (configuration not stated)	?	-7%	25µM*	25µM*	2	·
CCOC(=O)c1c(-c2ccc(C)cc2)csc1NC(=S)NC(=O)c1ccccc1	21%	-23%[46.1 µM]	4%	-5%	-6	-5%
S=C(Nc1cc(Cl)ccc1Cl)Nn1cnnc1	18µM*	15%	2%	2%	6	·
Cc1onc(-c2ccccc2Cl)c1C(=O)NC(=S)NCCc1ccccc1	11%	-26%	5%	1%	0	1%
N/C(=N\OC(=O)/C=C/c1ccccc1Cl)c1ccncc1	-5%	22%	11%	5%	-1	10µM*
O=C(Nc1nc(-c2ccccn2)cs1)C1CC1	-12%	7%	-2%	-14%	0	5%
CC(=O)c1c(C)oc2c1C(=O)c1ccccc1C2=O	4%	29%	5%	6%	-41*	10%
COc1ccc(OCC(=O)Nc2ccc3c(c2)nc(CCN2CCN(C)CC2)n3C)cc1	17%	·	·	·	·	·
CC1CCCN(C(=O)c2nn(C)c3c2CS(=O)(=O)c2ccccc2-3)C1 (configuration not stated)	12%	·	·	·	3	·
CS(=O)(=O)N1N=C(c2cccs2)CC1c1ccco1 (configuration not stated)	10µM*	-10%	27%	?	1	20µM*
COc1ccc(OCc2cc(C(=O)N(C)C(C)c3ccon3)no2)c(Cl)c1 (configuration not stated)	19%	·	·	·	·	·
SMILES	Sfp PPTase inh	NPSR antagonist	GoLoco inh red	KDM4E inh	Coupling enz	ALDH1A1 inh
CN1CCN(C(=S)c2ccc(-c3cccc(Cl)c3Cl)o2)CC1	-13%	-26%	7%	0%	0	?
Nc1cnc(CNc2ccccc2Cl)cn1	-5%	19%	0%	4%	1	·
Cc1nc(N2CCC(C)CC2)c2c(C)c(C(=O)Nc3ccccc3C(F)(F)F)sc2n1	-12%	?	6%	?	-6	?
O=C(Nc1ccc(N2CCCC2)c(Cl)c1)c1ccc(Br)o1	79µM*	10%[46.1 µM]	27%	-16%	-9	19µM*
CCOC(=O)C(NC(=O)c1ccc(OC)cc1)(N1CCCC1=O)C(F)(F)F (configuration not stated)	10%	10%	2%	-4%	1	6%
COc1ccc(NS(=O)(=O)c2ccc(N3CCCC3)c(NC(=S)Nc3ccc(SC(F)F)cc3)c2)cc1	18µM*	-19%	-1%	3%	1	3.5µM*
CC(C)(C)Sc1ccc(/C=N/O)cc1[N+](=O)[O-]	-9%	-24%	7%	0%	-8	22µM*
COc1cccc(CCc2nnc(CCC(=O)N3CCN(Cc4ccccn4)CC3)o2)c1	4%	-10%	-35%	?	3	8.9µM*
COc1ccc2cc(CN(CC3CCCO3)S(=O)(=O)c3ccccc3)c(=O)[nH]c2c1 (configuration not stated)	12%	-11%[46.1 µM]	2%	-26%	1	-8%
COc1ccc(C(=O)CNc2ccccc2Br)cc1	-8%	·	·	·	-3	·
O=c1c(Cl)c(Cl)cnn1Cc1nnc(-c2ccc(Cl)cc2)o1	6%	-44%	8%	-4%	3	8.9µM*
C[C@@H](C1=C(CCN(C)C)Cc2ccccc21)c1ccccn1	-18%	·	5%	-13%	0	-3%
COc1c(O)c(O)c2oc(-c3ccccc3)cc(=O)c2c1OC	3.2µM*	28%	-9%	32µM*	3	?
C=CCC1(c2ccccc2)Oc2ccccc2-c2nc3cc(Cl)c(Cl)cc3nc21 (configuration not stated)	23%	·	·	·	0	-4%[13.5 µM]
CCCCn1c(SCC(=O)N2CCCc3ccccc32)nc2c1c(=O)n(C)c(=O)n2C	14%	-13%[46.1 µM]	1%	2%	1	4%
CCN(CC(=O)NCc1ccc(Cl)cc1)C(=O)CCc1ccccc1	18%	·	·	·	1	·
CCOC(=O)N1CCC(N2Cc3cccc(C(=O)Nc4cccc(F)c4)c3C2=O)CC1	-19%	-53%	11%	3%	-1	?
O=c1c2cc3c(cc2[nH]c(=S)n1Cc1ccco1)OCO3	20µM*	-8%[46.1 µM]	·	3%	4	?
COc1ccc(/C=N/Nc2cc(C)nc3c(C)cccc23)cc1	?	·	·	·	-3	·
Cc1c(C(=O)Nc2c(C)n(C)n(-c3ccccc3)c2=O)oc2ccc(Cl)cc12	13%	·	·	·	·	·
COc1ccc2c(c1)CCc1c(C(=O)NCc3ccc(Cl)cc3)noc1-2	?	-19%[46.1 µM]	6%	1%	1	13µM*
COc1cccc(/C=C2/SC(=O)N(CC(=O)N3CCc4ccccc4C3)C2=O)c1OCC(=O)O	56µM*	-6%[46.1 µM]	-1%	-7%	13	?
Cc1cc(C)c[n+](C(C)C(=O)c2ccc(-c3ccccc3)cc2)c1 (configuration not stated)	-9%	13%	-2%	-25%	1	-7%
COc1ccc(OC)c(NC(=O)CSc2nnc(C)n2Cc2ccccc2)c1	9%	4%[46.1 µM]	-10%	3%	0	18µM*

Screening data: PubChem, National Center for Advancing Translational Sciences (NCATS)
